# RORgamma inh: inhibitors of mouse ROR gamma transcriptional activity | Potency, µM (top dose mostly 53.6 µM), without a hit: at the highest dose activity change, negative = inhibition, hits mostly inhibitors | P51450 | Drosophila S2 Gal4-RORgamma UAS-luciferase reporter, 20 h | 310,000 tested, 5.4% active; further: nearly all actives have a fitted effect of over 60% in size
# Target sequence (P51450 whole entry, looked up, the tested form may be a part): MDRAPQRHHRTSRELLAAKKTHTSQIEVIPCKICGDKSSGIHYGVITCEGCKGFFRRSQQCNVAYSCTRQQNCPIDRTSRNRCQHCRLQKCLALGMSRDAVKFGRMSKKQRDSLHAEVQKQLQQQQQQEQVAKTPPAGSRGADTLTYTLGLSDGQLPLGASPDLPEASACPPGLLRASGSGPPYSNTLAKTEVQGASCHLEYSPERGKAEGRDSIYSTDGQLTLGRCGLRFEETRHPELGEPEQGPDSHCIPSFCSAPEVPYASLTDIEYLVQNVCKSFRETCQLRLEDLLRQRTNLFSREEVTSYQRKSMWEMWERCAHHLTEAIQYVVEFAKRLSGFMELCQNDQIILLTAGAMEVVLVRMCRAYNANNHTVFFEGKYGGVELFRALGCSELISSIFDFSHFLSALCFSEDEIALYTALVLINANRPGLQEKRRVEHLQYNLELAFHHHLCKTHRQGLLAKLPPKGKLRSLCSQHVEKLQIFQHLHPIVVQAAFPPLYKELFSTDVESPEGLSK
#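 Stable Schneider cell line, Gal4 DNA-binding domain fused to ROR gamma, UAS-luciferase. Cmpd 1 hr RT → CuSO4 700 uM final → 20 hr RT → luciferase reagent 10 min → luminescence.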
# ALOX12 inh: blocks human arachidonate 12S-lipoxygenase | P18054 | purified 12hLO, xylenol orange hydroperoxide absorbance | Potency, µM (series often up to 108 µM), inactives show at the highest dose activity change, negative = inhibition, most hits filed as inhibitors | 580,000 tested, 1.1% active
#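 Hydroperoxide product was detected by ferrous iron/xylenol orange as the 573 to 405 nm absorbance ratio. Arachidonic acid at 40 uM (final) was turned over for 30 min at room temperature by 150 nM human 12hLO, pH 7.0 Hepes buffer, after 15 min compound preincubation.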
# ELG1 DNA repair: ELG1-dependent DNA repair inhibition; HEK293T ELG1-luciferase reporter, luminescence, 16 h; DNA damage induced by 5-fluorouridine; Potency, µM (titrated, usually from 46.1 µM), for the others: at the highest dose activity change, negative = inhibition, usual class: inhibitors; 330,000 tested, 2.3% active; AID 504467; further: nearly all actives have a fitted effect of over 55% in size
#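 Reporter activity after DNA damage by 5-fluorouridine is monitored. Compound-treated cells incubate 16 hr at 37 °C, then ONE-Glo is added for 30 min before luminescence reading.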
# DT40 TDP1 CPT: DT40-hTDP1 cell growth loss with CPT; chicken DT40 Tdp1-/-;hTDP1 cells + 20 nM CPT, ATP luminescence, 48 h; Potency, µM (top dose mostly 46.2 µM), for the others: at the highest dose activity change, negative = growth inhibition, most hits filed as inhibitors; 420,000 tested, 12% active; further: nearly all actives have a fitted effect of over 55% in size
#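 Cell growth measured by CellTiter-Glo luminescence after a minimum 48 h, 37 C compound exposure with 20 nM CPT in Tdp1-knockout DT40 cells stably expressing hTDP1, seeded 400/well; qHTS titration format.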
# TDP1 cell noCPT: qHTS for Inhibitors of human tyrosyl-DNA phosphodiesterase 1 (TDP1): qHTS in cells in absence of CPT. DT40 Tdp1-/- hTDP1 cells, no CPT, ATP luminescence, 48 h. Potency, µM (titrated, usually from 46.2 µM), inactives show at the top dose activity change, negative = growth inhibition, hits mostly inhibitors. 420,000 tested, 15% active. AID 686978, 2013; further: nearly all actives have a fitted effect of over 55% in size
#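 Compound effects on proliferation are scored in DT40 Tdp1-/-;hTDP1 cells in the absence of CPT. ATP levels (CellTiter-Glo luminescence) are recorded after a ≥48 hr, 37 °C incubation.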
# VP16 counter: Gal4-VP16 reporter inhibition counter-screen. Drosophila S2 Gal4-VP16 UAS-luciferase, luminescence, 20 h. Potency, µM (series often up to 53.6 µM), inactives show at the top dose activity, negative = inhibition, most hits filed as inhibitors. 310,000 tested, 3.5% active. AID 2546;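 further: Gal4-VP16 expression switched on by copper sulfate through the metallothionein promoter; nearly all actives have a fitted effect of over 50% in size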
# * hit, by the source's call; ? = inconclusive; . = no result shown; [ ] = another dose, or the depositor's remark. Only some compounds are listed: those with a hit (about 15% of all), similar ones and a draw of the others. The call rests on the fitted dose curve; in most records, active means well fitted curve in the direction sought with a large enough effect; inconclusive means small, poorly fitted or top-dose-only effect, or another doubt; inactive means no such curve, though single readings can be large; an effect the other way counts as inactive or inconclusive. On the % scale 0 is the no-effect control and ±100 the full control effect; potency means the concentration at half of the fitted maximal effect.
SMILES,RORgamma inh,ALOX12 inh,ELG1 DNA repair,DT40 TDP1 CPT,TDP1 cell noCPT,VP16 counter
CCCCCOc1ccc(C(=O)N(Cc2ccco2)C2CCS(=O)(=O)C2)cc1 (configuration not stated),-4%,-3%,?,?,?,5%
S=c1[nH]nc(-c2cccc3ccccc23)n1-c1cccnc1,-43%,?,2%,12%,-11%,-2%
CCn1nc(C)c(CCNC(=O)Nc2ccc(OC)cc2OC)c1C,.,-6%,.,.,.,.
CCOc1ccccc1NC(=O)CCc1c(C)nn(-c2ccc(N3CCCCC3)nn2)c1C,0%,-8%,?,23µM*,16µM*,-14%
CCN(C(=O)C1CCC(=O)N(CCc2ccc(Cl)cc2)C1)C(C)C (configuration not stated),.,44%,.,.,.,.
CCC(C)(C)n1nnnc1CN1CCN(c2nc3cc(OC)ccc3cc2C#N)CC1,-15%,?,?,?,23µM*,0%
COc1ccc2nc(SCC(=O)Nc3ccc4sc(C)nc4c3)c(C#N)cc2c1,?,?,?,13µM*,8.2µM*,-2%[0.365 µM]
CC(C)c1ccc(NC(=S)NC2CCN(Cc3ccccc3)CC2)cc1,16µM*,?,-5%,?,23µM*,?
O=C(Cn1nc2c(cc1=O)CCCC2)N1CCN(c2ccc(Cl)cc2)CC1,.,15%,.,.,.,.
COc1ccc(OCc2ccc(-c3nc(C#N)c(NCc4ccc(F)cc4)o3)o2)cc1,.,-19%,.,?,23µM*,.
COc1ccc(C(=O)Nn2c(CCC(=O)O)ccc2-c2ccc(Cl)cc2)cc1OC,.,17%,.,.,.,.
COc1ccc(S(=O)(=O)N2CCN(CC(=O)Nc3ccc(C)c(F)c3)CC2)cc1,?,0%,-13%,?,18µM*,-23%
CC(C)Sc1nc(SCC(=O)O)c2c3c(sc2n1)COC(C)(C)C3,0%,12%,?,-29%,3%,-3%
O=C(O)/C=C/c1c(F)cccc1Cl,.,0%,.,.,.,.
COc1ccc(/C=N/n2c(C3CCCCC3)n[nH]c2=S)c(OC)c1,3.5µM*,40µM*,-5%,-17%,?,7.1µM*
Cc1cc(C(=O)Nc2ccccc2C(C)(C)C)c2ccccc2n1,.,-44%,.,.,.,.
Cc1cccc(NC(=S)NCc2cccs2)c1C,3.5µM*,-4%,-8%,-8%,-25%,10µM*
COc1ccc(OC)c(C(=O)c2c(C)oc3cc(Br)c(O)c(CN(C)C)c23)c1,.,?,.,?,21µM*,.
Cc1cc(S(=O)(=O)N(C)C)cc(NS(=O)(=O)c2cccc(Cl)c2Cl)c1C,.,13%,.,.,.,.
Cc1ccccc1CSc1ncc(CO)n1Cc1ccc(F)cc1,.,-23%,.,18µM*,?,.
CCC(=O)N1CCN(c2ccc(NC(=S)NC(=O)C(C)C)cc2)CC1,?,-11%,-5%,-13%,11%,-10%
Fc1ccc(C[n+]2csc3ccccc32)cc1,?,?,5%,1µM*,0.92µM*,-17%
Cc1noc([C@@H]2CN(Cc3ccc(Cl)cc3F)C[C@H]2CO)n1,.,26%,.,.,.,.
CCC(C(=O)Nc1cccnc1)c1ccccc1 (configuration not stated),.,-3%,-5%,-5%,-10%,.
Cc1nn2c(=O)cc(CSc3n[nH]c(-c4ccccc4)n3)nc2s1,.,-26%,.,.,.,.
SMILES,RORgamma inh,ALOX12 inh,ELG1 DNA repair,DT40 TDP1 CPT,TDP1 cell noCPT,VP16 counter
O=C(Nc1nnc(C2=COCCO2)o1)c1cccc([N+](=O)[O-])c1,1µM*,8%,17%,-8%,-6%,4µM*
CN(C)c1ccc(C(=O)/C=C/c2ccccc2)cc1,11µM*,-6%,?,21µM*,?,?
Cc1cccc(OCC(O)Cn2c(N3CCCCC3)nc3c2c(=O)n(C)c(=O)n3C)c1 (configuration not stated),15%,?,?,?,16µM*,-3%
Cc1cc(=O)[nH]c2ccc(O)cc12,.,.,.,0.35µM*,-1%,.
Cc1ccc2oc(C(=O)NCC3(c4ccccc4)CC3)cc(=O)c2c1,.,2%,.,.,.,.
CCC1=NN2C(=N)/C(=C\c3cccn3-c3ccc(C)c(C)c3)C(=O)N=C2S1,28µM*,0%,18µM*,-8%,-18%,-9%
C=CC(COCc1ccccc1)N([C@@H](Cc1ccccc1)C(=O)OC)S(=O)(=O)c1ccccc1Br (some centres not stated),.,-1%,10%,?,23µM*,.
O=C(/C=C/c1ccc(Cl)cc1Cl)Nc1cccc(S(=O)(=O)NC2=NCCCCC2)c1,?,7%,?,-5%,?,-12%
COc1cc(OC)c2ccc(=O)oc2c1C(CCN1CCOCC1)c1ccc(N(C)C)cc1 (configuration not stated),-3%,.,.,.,.,3%
Nc1c(C(=O)N/N=C/c2ccc(Cl)cc2)cnn1-c1ccccc1,-29%,-19%,1%,-7%,-9%,-9%
CCOc1ccccc1NC(=O)Cc1nc(-c2cccs2)oc1C,.,-6%,.,.,.,.
Cc1cc(NC(=O)CSCC(=O)Nc2ccccc2Oc2ccccc2)no1,.,1%,0%,-24%,?,.
N#CC1(c2ccc(NC(=O)c3ccccc3)cc2)CCCC1,1%,.,?,.,.,3%
Cc1ccccc1N(C(=O)c1snc(C(N)=O)c1N)C(C(=O)NCC1CCCO1)c1ccc(N(C)C)cc1 (configuration not stated),0%,-25%,-32%,?,?,2%
COc1ccc(NS(=O)(=O)c2ccc(C)c(C(=O)N3CCN(Cc4cc(OC)ccc4OC)CC3)c2)cc1,.,13%,.,21µM*,23µM*,.
COC(=O)c1cc(NC(=O)c2cc3c(-c4ccccc4F)nn(C)c3s2)cc(C(=O)OC)c1,.,-26%,.,3.3µM*,?,.
COc1ccc(-c2cc3c(=O)n(CC(=O)NCCCN4CCC(N5CCCCC5)CC4)ncn3n2)cc1,-21%,-7%,?,15µM*,?,-2%

# Compound activity as filed in PubChem.
